# Compounds with a hit are over-represented: about 1.6% of the library has one in this group of screens.
# JMJD2C inh: human JMJD2C demethylase inhibition; Q9H3R0; GST-JMJD2C(1-420) H3K9me3 demethylation, DELFIA europium; inhibition, % at 2.35 µM; actives 0.069% (n = 330,000);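 active = more than half of a compound's replicate wells show inhibition beyond 50%, single wells judged on their own value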;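 note: signal counts dimethyl H3K9 product captured on neutravidin plate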
# PREPL inhibitor: human PREPL enzyme inhibition; Q4J6C6; recombinant PREPL, fluorescence polarization activity-based probe; inhibition, % at 5.96 µM; actives 0.68% (n = 320,000); AID 2751; in the data active = inhibition above about 43%
# Target sequence (Q4J6C6 whole entry, looked up): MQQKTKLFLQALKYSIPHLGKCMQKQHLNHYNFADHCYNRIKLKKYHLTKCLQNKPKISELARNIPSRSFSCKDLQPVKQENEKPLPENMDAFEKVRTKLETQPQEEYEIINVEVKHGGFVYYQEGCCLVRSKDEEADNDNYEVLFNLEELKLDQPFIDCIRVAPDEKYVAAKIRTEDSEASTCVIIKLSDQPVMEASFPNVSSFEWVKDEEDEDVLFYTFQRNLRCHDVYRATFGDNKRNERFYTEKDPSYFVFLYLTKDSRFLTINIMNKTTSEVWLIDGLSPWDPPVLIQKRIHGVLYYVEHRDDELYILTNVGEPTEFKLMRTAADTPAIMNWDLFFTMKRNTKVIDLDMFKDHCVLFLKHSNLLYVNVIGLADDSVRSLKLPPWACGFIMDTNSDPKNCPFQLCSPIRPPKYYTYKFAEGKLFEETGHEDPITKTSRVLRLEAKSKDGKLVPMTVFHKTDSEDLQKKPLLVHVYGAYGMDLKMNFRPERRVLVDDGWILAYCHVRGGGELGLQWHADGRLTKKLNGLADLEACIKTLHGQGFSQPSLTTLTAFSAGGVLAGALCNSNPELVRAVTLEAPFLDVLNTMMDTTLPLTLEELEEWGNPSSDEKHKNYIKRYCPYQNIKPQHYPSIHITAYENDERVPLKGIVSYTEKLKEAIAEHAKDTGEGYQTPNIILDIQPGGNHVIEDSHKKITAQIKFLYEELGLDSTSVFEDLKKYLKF
# GRK2 inh: blocks RNA aptamer binding to human GRK2. inhibition of aptamer binding, % at 10 µM. P25098. actives 0.59% (n = 330,000). bead flow cytometry, FAM-aptamer displacement from GRK2;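 active = inhibition of aptamer binding above 40%, roughly 3 SD of noise, on plates passing a quality check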;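 note: median bead fluorescence of bound FAM aptamer so fluorescent compounds give negative values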
# DSG3 Ab inh: blocks pemphigus antibody binding to human desmoglein-3; binding (percent of control), % at 10 µM; AID 588358; actives 0.48% (n = 310,000); P32926; DSG3-coupled beads, scFv-anti-DSG3-GFP binding, flow cytometry; stronger effect = lower value;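 active = binding more than 3 SD below its plate's average and above zero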;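 note: hits lower antibody fragment binding to DSG3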
# VLA-4 inh: inhibition in a human VLA-4 binding assay. P13612. VLA-4 expressing cells, ligand binding flow cytometry. inhibition, % (about 7 µM as worked out from the volumes in the protocol). actives 0.2% (n = 330,000); in the data active = inhibition above about 50%
# Numbers stand for hits; n = inactive; u = inconclusive; x = no result given.
SMILES,JMJD2C inh,PREPL inhibitor,GRK2 inh,DSG3 Ab inh,VLA-4 inh
Cc1ccc(-c2nn3c(C)nnc3c3ccccc23)cc1S(=O)(=O)N(C)CCO,n,n,n,n,n
Cc1[nH]n(-c2ccccc2)c(=O)c1N=Nc1cccc(S(=O)(=O)N2CCOCC2)c1,n,n,n,64,n
CS(=O)(=O)Nc1ccccc1C(=O)Nc1ccccc1Cl,n,n,n,66,n
Oc1ccc(N=Nc2ccc3c(c2)OCO3)c2ccccc12,n,n,78,x,n
O=C(Cn1cc(C(=O)c2cccs2)c2ccccc21)NCC1CCCO1 (stereo not drawn),n,n,n,n,n
O=C(NC1CCCCC1)c1c(O)nc2sccn2c1=O,u,n,n,n,n
O=C(NCC1CCCO1)c1ccc(N2CCCCC2)c([N+](=O)[O-])c1 (stereo not drawn),n,n,n,x,n
Oc1ccc(O)c(/C(=N/Nc2ccccc2)c2ccccc2)c1,n,n,n,x,n
CS(=O)(=O)Nc1ccccc1C(=O)Nc1cc(Cl)cc(Cl)c1,n,n,99,n,n
C=C(C)C(=O)Nc1cccc(C2=NOC3(C2)C[C@@H](C(N)=O)N(C(=O)C2(C)CC2)C3)c1 (stereo partly drawn),n,n,91,n,n
CC(C)(C)C(=O)NC(=S)NNC(=O)c1sc2ccccc2c1Cl,n,n,49,n,n
O=S(=O)(c1cccs1)N1CCN(c2ccccn2)CC1,n,n,n,80,n
Cc1ccc2nc(CSc3nc(C)cc(C)c3C#N)[nH]c2c1,n,58,n,n,n
CCC(C)CCCCNC1=NCCS1 (stereo not drawn),n,n,n,x,n
CCOC(=O)c1ccccc1NC(=O)CSc1nc2[nH]ncc2c(=O)[nH]1,n,n,n,n,n
Cc1c(O)ccoc1=O,n,n,n,n,n
O=C(N/N=C/c1ccc(OC(=O)c2ccc([N+](=O)[O-])cc2)cc1)c1cccnc1,n,n,n,8.2,n
COc1ccccc1/C=N/NC(=O)c1ccc(NC(=O)c2cccc([N+](=O)[O-])c2)cc1,n,n,n,x,n
O=C(COC(=O)Cc1c[nH]c2ccccc12)NC1CCS(=O)(=O)C1 (stereo not drawn),n,n,n,n,n
CCOc1cc(/C=C2/SC(=Nc3ccccc3)N(Cc3cccnc3)C2=O)ccc1OCC#N,n,n,n,n,n
COc1ccc2c(c1)OC[C@H]1[C@H]2N2C(=O)CNC(=O)[C@@]2(C)[C@H]1c1ccccc1,59,n,n,x,n
C[C@H]1CN([C@@H](C)CO)C(=O)CCCn2nncc2CO[C@@H]1CN(C)S(=O)(=O)c1cn(C)cn1,x,x,x,n,x
CCOc1ncccc1C(=O)NC(C)CCc1ccccc1 (stereo not drawn),n,x,n,n,n
CN(Cc1ccccc1)CC1C2CCC(C2)C1O (stereo not drawn),x,x,x,n,x
COc1ccccc1N1C(=O)CC(N(O)c2ccccc2)C1=O (stereo not drawn),n,n,n,n,n
SMILES,JMJD2C inh,PREPL inhibitor,GRK2 inh,DSG3 Ab inh,VLA-4 inh
CC(CN1CCCC1)OC(=O)COc1ccccc1 (stereo not drawn),50,n,n,n,n
COc1cc(/C=C2\SC(=S)N(CC(=O)O)C2=O)ccc1OC(=O)c1ccco1,n,n,n,n,n
CCOC(=O)CN1C(=O)/C(=C/c2ccccc2Br)Oc2ccccc21,n,n,n,-3.0,n
COC(=O)c1cccc(-n2sc3ccccc3c2=O)c1,n,n,n,38,n
Cc1noc(C)c1S(=O)(=O)Nc1ccc2c(c1)C(=O)N([C@H](C)CO)C[C@H](C)[C@@H](CN(C)C(=O)Nc1ccccc1)O2,x,n,n,n,n
CCn1c(C)nc2cc(C(=O)NNC(=O)CCC3CCCCC3)ccc21,n,n,n,63,n
COC(=O)C1=C(C)NC(=S)NC1c1ccc(-c2cc(Cl)ccc2Cl)o1 (stereo not drawn),n,n,n,n,n
COc1ccc(C(=O)/C(=C/O)N=Nc2ccc(F)cc2)cc1,n,n,n,-4.7,n
CC(C)(C)c1ccc(C(=O)c2c[nH]c(C(=O)NCCCN3CCOCC3)c2)cc1,n,n,n,-3.8,n
Cc1nnc(NC(=O)c2ccc(Br)cc2)s1,n,n,n,n,n
O=C(/C=C/c1cccc(F)c1)N1CCc2ccccc21,n,n,n,18,n
C=CCN1CCN(C(=O)c2oc3ccccc3c2C)CC1,n,n,n,n,n
NC(=O)Cc1ccc(C(=O)c2ccc(F)cc2)s1,n,n,n,75,n
Cc1cc(C(=O)N2CCN(S(C)(=O)=O)CC2)sc1-c1ccccc1,n,n,n,86,x
Cc1ccccc1/C=C1\SC(=S)N(/N=C/c2cc([N+](=O)[O-])ccc2O)C1=O,n,n,n,n,n
CCOc1ccc(C(C(=O)NC2CCCCC2)N(C(=O)Cc2cccs2)c2ccc(-n3cnnn3)c(OC)c2)cc1 (stereo not drawn),n,n,n,n,n
Cn1c(=O)c(-c2ccccc2)nn2c3ccccc3nc12,52,n,n,n,n
O=C(NCCCN1CCN(c2cccc(Cl)c2)CC1)c1nc(-c2ccncc2)no1,n,n,n,n,n
COc1ccc(C(=O)N(CC2CCCO2)C(C(=O)NCCC(C)C)c2ccc(C)cc2)cc1OC (stereo not drawn),n,n,n,87,n
O=C(NNc1cc(Br)c(O)c(Br)c1)c1ccccc1,n,n,n,n,n
CCC(C(=O)O)n1c2ccccc2c2cn[nH]c(=O)c21 (stereo not drawn),n,n,n,n,n
O=C(Nc1ccsc1C(=O)N1CCCC1)c1ccccc1,n,n,n,n,n
COc1ccccc1CNC(=O)/C=C/c1ccc(S(=O)(=O)NCc2ccco2)cc1,n,n,62,n,n
COc1ccc(/C=C/C(=O)c2cc3cccc(OC)c3oc2=O)cc1,n,n,n,100,n
O=C(NC12CC3CC(CC(C3)C1)C2)c1ccc(N2CCNCC2)c([N+](=O)[O-])c1,n,n,n,n,n
SMILES,JMJD2C inh,PREPL inhibitor,GRK2 inh,DSG3 Ab inh,VLA-4 inh
CC(=O)C1=C(C)NC(SCC(=O)c2ccc(Cl)cc2Cl)=C(C#N)C1c1ccco1 (stereo not drawn),n,n,n,77,n
CC1CN(c2sc(S(C)(=O)=O)nc2S(=O)(=O)c2ccc(Cl)cc2)CC(C)O1 (stereo not drawn),n,n,n,75,n
O=C(Nc1ccc(Cl)c(Cl)c1)NC1CCS(=O)(=O)C1 (stereo not drawn),n,n,n,n,n
Cc1ccc(C)c(N2CCN(C(=O)CCCn3c(=S)[nH]c4cc5c(cc4c3=O)OCO5)CC2)c1,n,n,n,78,n
O=C(c1ccco1)N1CCN(Cc2ccccc2Br)CC1,n,n,n,72,n
Cc1ccc(S(=O)(=O)N2[C@@H](c3ccc(Br)cc3)C(C(=O)O)=CC[C@H]2c2ccc3c(c2)OCO3)cc1,x,n,n,n,n
Cc1ccnc(NS(=O)(=O)c2ccc(NC(=O)C(C)(C)C)cc2)n1,n,n,n,n,n
O=C(CCCN1C(=O)CCC1=O)Nc1ccc(Br)cc1F,n,n,n,n,n
Cn1cc([N+](=O)[O-])c(C(=O)NNC(=O)c2ccc([N+](=O)[O-])cc2Cl)n1,n,n,n,n,n
